The results in this text go back to the supplement of paper PMC3545927.

The experiment concerns the target furin, P09958. Description: furin cleavage Z-score vs untreated control; higher = more cleavage, active = 3.5 or more, inactive = 1 or less, 8 variable residues between constant flanks. In outline: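 To give the cleavage Z-score, log read counts were set against furin-free reactions, lowess-adjusted and scaled by median absolute deviation. These counts came from PCR adapter-tagged, sequenced DNA released when purified furin cut 8-mer peptides fused to a cDNA oligonucleotide and held on magnetic beads by their N-terminus. Digests were 0.01 ml, 1:10 enzyme:substrate, in 50 mM HEPES pH 7.5 with CaCl2 and NaCl, for 7.5, 15 or 30 min.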

The other results are listed elsewhere or left out. The true hit rate is not given.

Chain of furin, P09958 (P09958 whole entry, the tested form may be a part): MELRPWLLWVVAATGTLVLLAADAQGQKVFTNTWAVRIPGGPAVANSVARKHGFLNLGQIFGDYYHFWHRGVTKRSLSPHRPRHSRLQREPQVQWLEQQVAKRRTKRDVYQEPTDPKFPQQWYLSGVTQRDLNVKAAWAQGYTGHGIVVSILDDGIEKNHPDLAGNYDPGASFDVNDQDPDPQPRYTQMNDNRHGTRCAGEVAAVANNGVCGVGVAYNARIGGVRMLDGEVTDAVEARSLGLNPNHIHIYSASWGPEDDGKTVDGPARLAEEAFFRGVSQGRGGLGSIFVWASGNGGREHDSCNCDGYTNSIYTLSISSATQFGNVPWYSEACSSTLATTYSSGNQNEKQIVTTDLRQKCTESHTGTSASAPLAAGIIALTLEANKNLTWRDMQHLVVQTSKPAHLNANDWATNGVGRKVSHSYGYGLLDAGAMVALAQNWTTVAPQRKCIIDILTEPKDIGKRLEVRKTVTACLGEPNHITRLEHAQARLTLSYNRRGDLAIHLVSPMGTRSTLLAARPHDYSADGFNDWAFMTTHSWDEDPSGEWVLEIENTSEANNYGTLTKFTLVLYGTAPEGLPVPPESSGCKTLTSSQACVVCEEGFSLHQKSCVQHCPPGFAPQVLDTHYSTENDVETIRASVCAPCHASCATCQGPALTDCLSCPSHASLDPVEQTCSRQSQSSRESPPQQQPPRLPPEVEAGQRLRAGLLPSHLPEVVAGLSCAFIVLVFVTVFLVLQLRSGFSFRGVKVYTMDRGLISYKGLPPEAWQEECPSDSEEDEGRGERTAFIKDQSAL

B1: HC842 (peptide)
chain: CAEEVALSTTAGNASASA
For the sequence B1, the “furin cleavage Z-score” value (7.5 min) is 0.962 (inactive), the “furin cleavage Z-score” value (15 min) was -0.0897 (inactive) and the “furin cleavage Z-score” value (30 min) is 1.67.

B2: HC1976 (peptide)
chain: CAEGTTPCSGAGNASASA
Regarding B2, the “furin cleavage Z-score” value is -0.304 (inactive) (7.5 min), 0.383 (inactive) (15 min) and -0.263 (inactive) (30 min).

B3: HC2512 (peptide)
chain: CASTECSAHLAGNASASA
On to B3, for which the “furin cleavage Z-score” value (7.5 min) is -0.161 (inactive), the “furin cleavage Z-score” value (15 min) is -0.192 (inactive) and the “furin cleavage Z-score” value (30 min) came to 2.81.

B4: HC129 (peptide)
chain: CAEVVHSTWVAGNASASA
Turning to B4, the “furin cleavage Z-score” value reads like this: (7.5 min) -0.835 (inactive); (15 min) 0.0271 (inactive); (30 min) -0.684 (inactive).

B5: HC383 (peptide)
chain: CAHKFNSSGCAGNASASA
Regarding B5, the “furin cleavage Z-score” value reads like this: (7.5 min) 0.00727 (inactive); (15 min) -1.4 (inactive); (30 min) -0.526 (inactive).

B6: FS-3161 (peptide)
chain: CARLRRSGRCAGNASASA
As to B6, the “furin cleavage Z-score” value is 3.21 (7.5 min), -0.166 (inactive) (15 min) and 3.48 (30 min).

B7: FS-2717 (peptide)
chain: CARLRRSNYFAGNASASA
With B7, the “furin cleavage Z-score” value runs as follows: (7.5 min) 0.785 (inactive); (15 min) 3.14; (30 min) 4.28 (active).

B8: FS-916 (peptide)
chain: CARLRRQKKGAGNASASA
Turning to B8, the “furin cleavage Z-score” value by setting is: (7.5 min) -0.934 (inactive); (15 min) -1.47 (inactive); (30 min) -0.511 (inactive).

B9: FS-1746 (peptide)
chain: CARLRRVKTAAGNASASA
With B9, the “furin cleavage Z-score” value reads like this: (7.5 min) -0.934 (inactive); (15 min) -0.994 (inactive); (30 min) -0.54 (inactive).

B10: FS-2280 (peptide)
chain: CARLRRSLPPAGNASASA
On to B10, for which the “furin cleavage Z-score” value runs as follows: (7.5 min) 7.15 (active); (15 min) 6.52 (active); (30 min) 7.39 (active).

B11: FS-1607 (peptide)
chain: CARLRRSKRCAGNASASA
With B11, the “furin cleavage Z-score” value by setting is: (7.5 min) 2.93; (15 min) 1.58; (30 min) 3.77 (active).

B12: FS-2352 (peptide)
chain: CARLRRSLSPAGNASASA
With B12, the “furin cleavage Z-score” value reads like this: (7.5 min) 10.8 (active); (15 min) 9.04 (active); (30 min) 8.19 (active).

B13: HC1043 (peptide)
chain: CAMWNFISGIAGNASASA
For B13, the “furin cleavage Z-score” value was -0.76 (inactive) (7.5 min), -0.163 (inactive) (15 min) and 1.37 (30 min).

B14: HC427 (peptide)
chain: CADTDVFVLNAGNASASA
B14: the “furin cleavage Z-score” value is -0.554 (inactive) (7.5 min), -0.537 (inactive) (15 min) and -1.25 (inactive) (30 min).

B15: HC1560 (peptide)
chain: CAKRVYYLTRAGNASASA
Turning to B15, the “furin cleavage Z-score” value reads like this: (7.5 min) 2.27; (15 min) 0.852 (inactive); (30 min) -0.874 (inactive).

B16: FS-2234 (peptide)
chain: CARRRRSILFAGNASASA
B16: the “furin cleavage Z-score” value by setting is: (7.5 min) 5.15 (active); (15 min) 6.77 (active); (30 min) 8.96 (active).

B17: FS-2795 (peptide)
chain: CARRRRSISRAGNASASA
In the case of B17, the “furin cleavage Z-score” value runs as follows: (7.5 min) 6.77 (active); (15 min) 7.84 (active); (30 min) 8.25 (active).

B18: FS-2518 (peptide)
chain: CARRRRSSKRAGNASASA
B18: the “furin cleavage Z-score” value by setting is: (7.5 min) 4.4 (active); (15 min) 5.93 (active); (30 min) 5.04 (active).

B19: FS-2599 (peptide)
chain: CARRRRSSVFAGNASASA
For the sequence B19, the “furin cleavage Z-score” value reads like this: (7.5 min) 6.51 (active); (15 min) 7.07 (active); (30 min) 8.27 (active).

B20: HC691 (peptide)
chain: CAIVSTAAQTAGNASASA
Turning to B20, the “furin cleavage Z-score” value is, setting by setting: (7.5 min) -1.17 (inactive); (15 min) -1.15 (inactive); (30 min) -1.22 (inactive).

B21: HC96 (peptide)
chain: CAVVCTSMSYAGNASASA
As to B21, the “furin cleavage Z-score” value is, setting by setting: (7.5 min) 1.17; (15 min) -0.0848 (inactive); (30 min) 0.455 (inactive).

B22: HC53 (peptide)
chain: CATTPESGSWAGNASASA
For B22, the “furin cleavage Z-score” value is -0.759 (inactive) (7.5 min), -0.574 (inactive) (15 min) and -0.54 (inactive) (30 min).

B23: HC2477 (peptide)
chain: CASTPCSAHLAGNASASA
Consider B23, for which the “furin cleavage Z-score” value is, setting by setting: (7.5 min) 0.591 (inactive); (15 min) 0.749 (inactive); (30 min) -1.42 (inactive).

B24: HC139 (peptide)
chain: CAEVVQSTWVAGNASASA
Consider B24, for which the “furin cleavage Z-score” value is, setting by setting: (7.5 min) -1.19 (inactive); (15 min) -0.568 (inactive); (30 min) -0.254 (inactive).

B25: HC509 (peptide)
chain: CAVDVQYLYGAGNASASA
For B25, the “furin cleavage Z-score” value (7.5 min) was -0.528 (inactive), the “furin cleavage Z-score” value (15 min) was 0.269 (inactive) and the “furin cleavage Z-score” value (30 min) was 0.219 (inactive).

B26: HC601 (peptide)
chain: CAHPTLVFDIAGNASASA
For B26, the “furin cleavage Z-score” value was -0.391 (inactive) (7.5 min), -1.13 (inactive) (15 min) and -0.764 (inactive) (30 min).

B27: FS-3066 (peptide)
chain: CARRRRSIQNAGNASASA
Consider B27, for which the “furin cleavage Z-score” value was 7.74 (active) (7.5 min), 10.2 (active) (15 min) and 7.21 (active) (30 min).
